About 79,000 compounds went through this panel and 15% of them were active in at least one assay; those are over-represented in the sample as a whole. A number with no mark means an inactive call. Active and inactive are the calls of the source. Rule as the data show it: active = growth inhibition above about 70%; inactive = the rest.
Assays:
[1] = NCI Yeast Anticancer Drug Screen. Data for the rad50 strain (AID 155);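 also: 0% = growth of vehicle-only cultures of the same strain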; details: S. cerevisiae rad50 strain growth inhibition, active compounds read high
Procedure, shortened: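 A DNA repair-deficient yeast mutant serves as the test organism; compound-induced growth inhibition is calculated against vehicle-treated cells.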

[2] = NCI Yeast Anticancer Drug Screen. Data for the mec2-1 strain (AID 157); details: S. cerevisiae mec2-1 strain, active compounds read high
Procedure, shortened: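 Strain: mec2-1 (DNA repair/cell cycle alteration). Compound exposure, then growth measured; inhibition expressed relative to vehicle.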

[3] = NCI Yeast Anticancer Drug Screen. Data for the sgs1 mgt1 strain (AID 161);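 also: 0% = growth of cultures given vehicle only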; details: S. cerevisiae sgs1 mgt1 strain, active compounds read high
Procedure, shortened: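 Mutant yeast exposed to compound; growth scored against vehicle-only wells.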

[4] = NCI Yeast Anticancer Drug Screen. Data for the cln2 rad14 strain (AID 165);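 also: 0% = growth equal to vehicle treated cultures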; details: S. cerevisiae cln2 rad14 strain, active compounds read high
Procedure, shortened: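 Compounds are applied to the cln2 rad14 yeast strain, and growth is then compared with that of vehicle-treated cultures to give inhibition.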

[5] = NCI Yeast Anticancer Drug Screen. Data for the bub3 strain (AID 167); details: S. cerevisiae bub3 mutant strain, active compounds read high
Procedure, shortened: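 Inhibition values come from growth of compound-treated mutant yeast normalised to vehicle-treated controls.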

[6] = NCI Yeast Anticancer Drug Screen. Data for the mlh1 rad18 strain (AID 175); details: S. cerevisiae mlh1 rad18 strain growth inhibition, active compounds read high
Procedure, shortened: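 Read-out is yeast growth inhibition, calculated against vehicle-only controls. The compound was applied to a strain engineered with DNA damage repair alterations.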

[7] = at 5.0 µM (retest, dose inferred, filed as 0.5)
[8] = at 50.0 µM (retest, dose inferred, filed as 5.0)

| SMILES | growth inhibition [1, 7] | growth inhibition [1, 8] | growth inhibition ([1]; at 50.0 µM) | growth inhibition [2, 7] | growth inhibition [2, 8] | growth inhibition ([2]; at 50.0 µM) | growth inhibition [3, 7] | growth inhibition [3, 8] | growth inhibition ([3]; at 50.0 µM) | growth inhibition [4, 7] | growth inhibition [4, 8] | growth inhibition ([4]; at 50.0 µM) | growth inhibition [5, 7] | growth inhibition [5, 8] | growth inhibition ([5]; at 50.0 µM) | growth inhibition [6, 7] | growth inhibition [6, 8] | growth inhibition ([6]; at 50.0 µM) |
| --- | --- | --- | --- | --- | --- | --- | --- | --- | --- | --- | --- | --- | --- | --- | --- | --- | --- | --- |
| CCCCCCCCCCCCn1cnc2ncnc(Cl)c21 | 6% | 48% | 98.2% (active) | 7% | 54% | 99% (active) | 11% | 68% | 98.7% (active) | 2% | 28% | 98.4% (active) | -4% | 41% | 98.8% (active) | 6% | 63% | 98.6% (active) |
| CN(C)CC1CC/C(=C\c2ccc(Cl)c(Cl)c2)C1=O (configuration not stated) | 21% | 98% (active) | 93.1% (active) | 44% | 99% (active) | 93.6% (active) | 25% | 98% (active) | 92.4% (active) | 37% | 99% (active) | 91.3% (active) | 74% (active) | 99% (active) | 91.5% (active) | 84% (active) | 99% (active) | 90.2% (active) |
| COc1ccccc1C1(c2ccccc2OC)OC(=O)c2ccccc21 | 3% | 14% | 77.8% (active) | -1% | 12% | 60.6% | 3% | -18% | 80.3% (active) | 1% | 22% | 69% | -2% | 17% | 77.3% (active) | -6% | 33% | 76% (active) |
| CCOC(=O)C(=O)CC1=Nc2ccccc2SC(c2cccc(C)c2)C1 (configuration not stated) | 2% | 81% (active) | 91.9% (active) | -1% | 98% (active) | 92.9% (active) | 7% | 98% (active) | 99.2% (active) | -2% | 86% (active) | 50% | 12% | 98% (active) | 99.1% (active) | 2% | 97% (active) | 97.5% (active) |
| O=C(O)c1ccc(NC(c2ccccc2)c2ccc3cccnc3c2O)cc1 (configuration not stated) | -12% | 98% (active) | 98.2% (active) | 2% | 98% (active) | 98% (active) | -8% | 98% (active) | 97.8% (active) | -40% | 95% (active) | 97.5% (active) | -3% | 98% (active) | 97.7% (active) | 9% | 98% (active) | 98.2% (active) |
| CN(C)N=Nc1c(-c2ccccc2)n[nH]c1-c1ccccc1 | 95% (active) | 99% (active) | 99.6% (active) | 99% (active) | 100% (active) | 99.5% (active) | 99% (active) | 100% (active) | 99.3% (active) | 99% (active) | 99% (active) | 99.5% (active) | 99% (active) | 99% (active) | 99.5% (active) | 99% (active) | 100% (active) | 99.5% (active) |
| CC(=O)Nc1ccc(/C=c2\sc3nnc(-c4cccnc4)n3c2=O)cc1 | 33% | 87% (active) | 89.8% (active) | 7% | 91% (active) | 88% (active) | 6% | 78% (active) | 87.2% (active) | -5% | 58% | 71% (active) | 8% | 94% (active) | 80.5% (active) | -17% | 95% (active) | 86.5% (active) |
| CCCCCCCCCCCCCCCC(=O)NCC[N+](C)(CC)CC | -32% | 0% | 57.4% | -6% | -11% | 27.4% | -4% | 30% | 72.2% (active) | 1% | -15% | 17.9% | 2% | 19% | 10.5% | -8% | 7% | 29.5% |
| CCC(C(=O)CCN(C)C)(c1ccccc1)c1ccccc1 | 67% | 99% (active) | 99.5% (active) | 49% | 99% (active) | 99.6% (active) | 80% (active) | 99% (active) | 99.3% (active) | 19% | 99% (active) | 99.3% (active) | 59% | 99% (active) | 99.8% (active) | 80% (active) | 99% (active) | 99.5% (active) |
| CN1CCN(CCCN)CC1 | -8% | 8% | 3.7% | -3% | -25% | 25.1% | -4% | -3% | -29.9% | 4% | -4% | 29.9% | 17% | -14% | -18% | -2% | 5% | 11.1% |
| O=C(c1ccccc1)C1C(c2ccccc2)OP(c2ccccc2)(c2ccccc2)(c2ccccc2)C1c1ccccc1 (configuration not stated) | 83% (active) | 99% (active) | 99.7% (active) | 96% (active) | 99% (active) | 99.8% (active) | 83% (active) | 100% (active) | 99.8% (active) | 56% | 99% (active) | 99.5% (active) | 80% (active) | 99% (active) | 99.6% (active) | 84% (active) | 99% (active) | 99.8% (active) |
| COC(=O)C1(Cc2ccc(C)cc2)Cc2c(C)cccc2C1=O (configuration not stated) | -2% | 47% | 70.3% (active) | -2% | 35% | 39.9% | 13% | 45% | 75.8% (active) | 6% | 32% | 55.9% | 17% | 71% (active) | 75.2% (active) | -1% | 54% | 54.4% |
| ClCC1CSC2(CCCCC2)O1 (configuration not stated) | 16% | 3% | 21.5% | 10% | -16% | 20.9% | 7% | -8% | 27.1% | 15% | 32% | 13.7% | -13% | -9% | 31.6% | -17% | -23% | 27.5% |
| CCOC(=O)C1=C(c2ccccc2)N(C)c2ccccc2S1 | 4% | 55% | 75.9% (active) | 4% | 92% (active) | 80.7% (active) | 5% | 64% | 76.2% (active) | -1% | -7% | -0.8% | 2% | 78% (active) | 87% (active) | 1% | 62% | 67.2% |
| CCCCN1CCN(c2ccc([N+](=O)[O-])c3no[n+]([O-])c23)CC1 | 97% (active) | 99% (active) | 90.5% (active) | 94% (active) | 99% (active) | 93.2% (active) | 90% (active) | 99% (active) | 90.2% (active) | 43% | 98% (active) | 88.2% (active) | 58% | 98% (active) | 91.2% (active) | 96% (active) | 99% (active) | 90.5% (active) |
| CC(=O)SC1C(=O)N(C)C(SC(C)=O)C(=O)N1C (configuration not stated) | -5% | -21% | 95.8% (active) | -5% | 11% | 97% (active) | 0% | 55% | 96.6% (active) | -1% | 0% | 95% (active) | 0% | -3% | 95.6% (active) | -2% | 70% (active) | 96.5% (active) |
| COc1cc(C(=O)C2OC2c2ccc(Cl)cc2)c([N+](=O)[O-])cc1OC (configuration not stated) | 25% | 51% | 54% | 22% | 47% | 26.4% | 24% | 61% | 54% | 36% | 57% | 58.5% | 15% | 51% | 36.8% | 36% | 85% (active) | 64.2% |
| CC(C)c1ccc(O)c(O)c(=O)c1 | 14% | 89% (active) | 92.8% (active) | 9% | 63% | 94.7% (active) | 70% (active) | 44% | 93.8% (active) | 18% | 26% | 91.7% (active) | 7% | 79% (active) | 93.1% (active) | 41% | 64% | 92.7% (active) |
| COc1cc(C(c2ccccc2)c2ccccc2)c2ccccc2c1O | 15% | 51% | 33.3% | 15% | 41% | 16.6% | -17% | 25% | 61.4% | 13% | 73% (active) | 44.9% | 8% | 70% (active) | 40.2% | 24% | 75% (active) | 74% (active) |
